Compound activity: PubChem BioAssay, National Center for Advancing Translational Sciences (NCATS)
The list is not random: actives were taken first. Their share in the collection is about 3.2%.
LASV entry inh: Lassa virus entry inhibition | Potency, µM (top dose mostly 37.9 µM), without a hit: at the highest dose activity change, negative = inhibition, hits mostly inhibitors | Lassa virus pseudotype entry inhibition, cell reporter | AID 540256 | actives 1.2% (n = 300,000); calls by dose curve; tested in HEK293 cells; note: nearly all actives have a fitted effect of over 50% in size
Vaccinia Venus: inhibitors of vaccinia virus (Venus reporter); Vaccinia virus Venus reporter expression, fluorescence; Potency, µM (series often up to 36.5 µM), without a hit: at the highest dose activity change, negative = inhibition, usual class: inhibitors; actives 0.46% (n = 330,000); calls by dose curve; tested in A549 cells; note: nearly all actives have a fitted effect of over 30% in size
Vaccinia mCherry: vaccinia inhibition (mCherry reporter); Vaccinia virus mCherry reporter infection, fluorescence; Potency, µM (highest dose often 36.5 µM), for the others: at the top dose activity change, negative = inhibition, most hits filed as inhibitors; actives 0.63% (n = 310,000); AID 720579; calls by dose curve; tested in A549 cells; note: nearly all actives have a fitted effect of over 35% in size
FMDV inh: blocks foot and mouth disease virus | Potency, µM (top dose mostly 57.9 µM), without a hit: at the top dose activity change, negative = inhibition, actives largely listed as inhibitors | actives 1.2% (n = 410,000) | FMDV antiviral cell-based qHTS | AID 1159524; calls by dose curve; tested in HEK293T cells; note: read-out not given here; nearly all actives have a fitted effect of over 45% in size
MARV entry inh: Marburg virus entry inhibition. Marburg virus pseudotyped entry inhibition, cell reporter. Potency, µM (highest dose often 37.8 µM), inactives show top-dose activity change, negative = inhibition, hits mostly inhibitors. actives 1.8% (n = 300,000); calls by dose curve; tested in HEK293 cells
Starred values were filed as active, the others as inactive; i = inactive; u = inconclusive; x = no result given; ! = a repeat was not active; [ ] = remark or other dose. % is set by controls: 0 for no effect and ±100 for the full control effect; potency is the fitted concentration of half-maximal effect.

SMILES | LASV entry inh | Vaccinia Venus | Vaccinia mCherry | FMDV inh | MARV entry inh
COc1ccc(-c2n[nH]c(C)c2-c2ccc(Cl)cc2)c(O)c1OC | u | x | x | 32µM* | -12%
COc1cc(C(=O)N2CCN(c3ccccn3)CC2)cc(OC)c1OC | -12%[46.1 µM] | -14% | u | 3% | 14%[46.1 µM]
Fc1cccc(CNCC2CCCO2)c1 (stereo not given) | 19% | -10% | -21% | -6% | -8%
CC(=O)OC[C@H]1O[C@H](CC=NO[C@H](C)c2cn([C@@H]3COC[C@@H]3O)nn2)C=C[C@@H]1OC(C)=O | x | x | x | x | -12%[14.2 µM]
Cc1nc2ccc(NC(=O)c3ccc(Cl)c(S(=O)(=O)N(C)c4ccccc4)c3)cc2s1 | u | u | u | 8.9µM* | u
COc1ccc(N2CCN(C(=O)C3CCCN(S(=O)(=O)c4ccc5c(c4)oc(=O)n5C)C3)CC2)cc1 (stereo not given) | 8%[46.1 µM] | -8% | -14% | u | -14%[46.1 µM]
C[C@]12CC[C@@H](O)CC1=CCC1C2CC[C@@]2(C)C1CC[C@@H]2N (stereo not given in full) | -4%[46.1 µM] | -9% | i | -10% | -1%[46.1 µM]
COc1ccc(NCc2cccn2-c2nnc(N3CCCCC3)s2)cc1OC | u | -2% | -3% | -13% | x
Clc1ccc(COC(Cn2ccnc2)c2ccc(Cl)cc2Cl)cc1 (stereo not given) | -29% | u | -10% | 32µM*! | -40%
COc1cc2ccc(=O)oc2cc1O | x | 1% | 13% | u | x
CN(C)c1cc(NC(=O)CN2CCCC2)c2ccccc2n1 | 6%[46.1 µM] | -2% | 7% | -10% | 10µM*
O=[N+]([O-])/C=C/c1cn(Cc2ccc(Cl)cc2)c2ccccc12 | u | u | i | 35µM* | u
CCOP(=O)(OCC)c1nc(-c2ccccc2Cl)oc1N1CCOCC1 | 2% | -1% | i | -2% | u
COc1ccccc1N(CC(=O)N/N=C/c1c(O)ccc2ccccc12)S(C)(=O)=O | 9.2µM* | u | 11µM* | -30% | u
NC(CCc1ccccc1)c1csc(NC(=O)NCC2CCCCC2)n1 (stereo not given) | x | -11% | -16% | 0% | x
CC(=O)OC1CC[C@]2(C)C(CCC3C2CC[C@]2(C)C(C4=CC(=O)OC4)C(OC(C)=O)CC32O)C1 (stereo not given in full) | x | 1.1µM* | 1µM* | u | x
CCCCCCCCCCCCC[N+](C)(C)Cc1ccccc1 | x | 11µM* | 11µM* | 28µM* | x
O=C(COc1ccc(Br)cc1)N1CCN(Cc2c[nH]c3ccccc23)CC1 | u | u | 14µM* | -25% | u
O=C(CSc1nc2c(c(=O)[nH]1)CN(Cc1ccc3c(c1)OCO3)CC2)Nc1ccc(F)c(F)c1 | -2%[46.1 µM] | 3% | -6% | 8% | -16%[46.1 µM]
N=c1n(CC(=O)c2ccc(Br)cc2)c2ccccc2n1Cc1ccccc1 | x | 11µM* | u | -12% | x
CC(=O)Nc1ccc(-c2ccc(NC(C)=O)cc2)cc1 | 17% | -10% | i | 59% | u
S=C(NCCc1ccccc1)N1CCc2ccccc2C1 | 4% | 1% | -25% | 43% | 2%[46.1 µM]
Cc1c(C#N)c(N)nc2c3c(sc12)NC(=O)CC3c1ccccc1 (stereo not given) | 1% | -8% | -13% | -10% | u
CCN(CC)c1ccc(C=C2C(=O)NC(=S)NC2=O)cc1 | x | x | x | 22µM* | x
CC(C)(C)c1ccc(/C=N/NC(=S)NCc2ccccc2)cc1 | 0.26µM* | -18% | -10% | -5% | 1%
CCOC(=O)c1ccc(NC(=O)c2ccc3c(c2)C(=O)N(CC2CCCO2)C3=O)cc1 (stereo not given) | -4% | -4% | -3% | 28µM* | 26%
COc1ccc(C=CC2=CC3(C)CC2(C)C(c2ccc(OC)cc2)CC3=O)cc1 (stereo not given) | x | x | x | x | -13%[14.2 µM]
CN(C)S(=O)(=O)c1ccc(-c2csc(N/N=C/c3ccc(O)cc3)n2)cc1 | 7.1µM* | u | u | 14µM* | 7.3µM*
O=c1[nH]nnc2c1ncn2C1OC(CO)C(O)C1O (stereo not given) | x | -24% | -3% | -18% | x
O=C(CSc1ncnc2c1oc1ccccc12)N1CCN(c2ccccc2)CC1 | 6% | x | x | 0% | 1%
